Rin1-Abl PPI inh: inhibitors of Rin1-Abl protein binding, primary screen, biochemical, TR-FRET | inhibition, % at 7.35 µM | Tyrosine-protein kinase ABL1 (Homo sapiens) + Ras and Rab interactor 1 (Homo sapiens), … | AID 588664, 2011 | actives 0.4% (n = 360,000); in the data active = inhibition above about 5%, passing the limit was not always enough
eLon inh: inhibitors of E. coli Lon protease, primary screen, biochemical, fluorescence polarization. purified E. coli Lon protease. actives 0.42% (n = 360,000). inhibition, % at 7.94 µM. P0A9M0; in the data active = inhibition above about 13%, passing the limit was not always enough
PKA-R2B act: activators of PKA-R2B holoenzyme, primary screen, biochemical, fluorescence polarization, Cy5-IP20, human; actives 0.079% (n = 340,000); cAMP-dependent protein kinase catalytic subunit beta (Homo sapiens) + cAMP-dependent …; PKA-R2B holoenzyme dissociation; R2B truncated from residue 108, S112A mutant; 0% DMSO only, 100% 113 µM cGMP; activation, % at 11.4 µM;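 active = activation above a cutoff set at the mean over all compounds plus 3 SD, cut at about 18% in these data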;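 also: higher means more holoenzyme dissociation and a rise in polarization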
PKA-R1A activ: activators of PKA-R1A holoenzyme, primary screen, biochemical, fluorescence polarization, Cy5-IP20, bovine R1A, mouse PKAc | cAMP-dependent protein kinase type I-alpha regulatory subunit (Bos taurus) + … | PKA-R1A dissociation; scaled: DMSO 0%, 113 µM cGMP 100% | activation, % at 11.4 µM | actives 0.083% (n = 340,000);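 active = percent activation above the mean of all tested compounds plus 3 SD, cut at about 19% in these data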;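 also: higher means more PKAc released from R1A so a rise in polarization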
IDE act: human IDE activators in live cells, primary screen, fluorescence polarization, HEK cells, FAbeta-B substrate | AID 493087, 2011 | activation, % at 5.96 µM | Insulin-degrading enzyme (Homo sapiens), P14735 | actives 0.073% (n = 340,000) | FAbeta-B cleavage; 0% vehicle, 100% cell-free pure enzyme wells;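 active = activation above the mean of all tested compounds plus 3 SD, set per screening campaign, cut at about 17% in these data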
IDE cell inh: human IDE inhibitors in live cells, primary screen, fluorescence polarization, HEK cells, FAbetaB substrate; Insulin-degrading enzyme (Homo sapiens), P14735; FAbetaB cleavage; inhibition, % at 5.59 µM; actives 0.41% (n = 320,000); AID 434962, 2010;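 active = percent inhibition above the average of all tested compounds plus 3 SD, set per screening campaign, cut at about 16% in these data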;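 also: IDE supplied by intact live HEK cells; FP after avidin binding of uncleaved biotin substrate so inhibition keeps polarization high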
E coli Lon conf: E. coli Lon protease inhibitor retest, confirmation, biochemical, fluorescence polarization; shares compounds with eLon inh; purified E. coli Lon; inhibition, % at 7.94 µM; actives 31% (n = 1,400); AID 602230, 2012; in the data active = inhibition above about 16%
Large screens that a line does not name were inactive (follow-up assays come after a bar, where shown). The list is not random: actives were taken first. Their share in the collection is about 1.3%.

COc1cccc2c1C(=O)c1c(O)c3c(c(O)c1C2=O)CC(O)(C(=O)CO)CC3OC1CC(N(C)C)C(O)C(C)O1 (stereo unspecified)	eLon inh active (no result: IDE cell inh) | E coli Lon conf active
N#C/C(=C\c1ccc(N2CCOCC2)c([N+](=O)[O-])c1)c1nc2ccccc2[nH]1	none
CC(C)(C)c1cc(C(=O)N/N=C/c2ccc(-c3ccccc3[N+](=O)[O-])o2)n[nH]1	eLon inh 25 | E coli Lon conf inactive
CCN(CC)c1ccc2nc3ccc(N)cc3[n+](-c3ccccc3)c2c1	eLon inh 170 (no result: IDE cell inh) | E coli Lon conf 124
Cc1cc(=O)n(CC(=O)NCCN2CCOCC2)c2c1c(C)nn2-c1ccccc1	eLon inh 17 | E coli Lon conf inactive
Cc1c(C(=O)N2CCN(S(=O)(=O)c3ccccc3)CC2)oc2ccc(Br)cc12	eLon inh 34.8 | E coli Lon conf inactive
COc1ccc(CN2CCNC(=O)C2CC(=O)NCc2csc(C)n2)c(F)c1 (stereo unspecified)	eLon inh 19 | E coli Lon conf inactive
Cc1cccc(C(=O)Nc2ccc(O)cc2C(=O)O)c1	none
Cc1ccc2c(c1)C(=O)CCN2	none
O=C(CSC(=S)N1CCCC1)c1ccccc1	none
COC(=O)C1(C(C[N+](=O)[O-])c2ccco2)C(=O)NCC1c1ccccc1 (stereo unspecified)	none (no result: PKA-R2B act, PKA-R1A activ, IDE act)
N#C/C(=C/c1cccc(O)c1)C(=O)NCc1ccc(Cl)cc1	none
CCn1cc(C(=O)Nc2ccc(C)cc2C)c(=O)c2ccc(C)nc21	none (no result: Rin1-Abl PPI inh, eLon inh, PKA-R2B act, PKA-R1A activ, IDE act)
N#Cc1cccc(CS(=O)(=O)c2ccc(Cl)cc2)c1	none
Cc1oc2ccc(Br)cc2c(=O)c1-c1nn[nH]n1	eLon inh 21 | E coli Lon conf inactive
Cc1cc(C)cc(NC(=S)N2CCCC2)c1	none (no result: IDE cell inh)
COc1ccc(NC(=O)c2ccc(Cl)c(S(=O)(=O)N3CC(C)OC(C)C3)c2)cn1 (stereo unspecified)	none
O=C(c1cc2ccccc2o1)N1CCN(S(=O)(=O)c2ccccc2)CC1	eLon inh 18.6 (no result: IDE cell inh) | E coli Lon conf inactive
CCOC(=O)c1c2c3c(c(Cl)ccc3[nH]c1=O)C(=O)c1ccccc1-2	eLon inh 17 (no result: PKA-R2B act, PKA-R1A activ, IDE act, IDE cell inh) | E coli Lon conf 38
CCCc1nc2ccc(Cl)cn2c1Cc1ccsc1	eLon inh 25.0 (no result: PKA-R2B act, PKA-R1A activ, IDE act, IDE cell inh) | E coli Lon conf inactive
Cc1cc2nc(C3CCCCC3)c(Cc3ccccc3C(F)(F)F)n2c(C)c1Br	none (no result: Rin1-Abl PPI inh, PKA-R2B act, PKA-R1A activ, IDE act, IDE cell inh)
CC1(C)CC(NC(=S)Nc2ccc(S(N)(=O)=O)cc2)CC(C)(C)N1	none
Cc1ccc(C2C(C(=O)c3cccs3)=C(O)C(=O)N2c2nnc(C)s2)cc1 (stereo unspecified)	eLon inh 29 | E coli Lon conf 61
COc1cc(NC(=O)c2ccccc2F)ccc1NC(=O)c1cc2ccccc2o1	eLon inh 16.2 (no result: IDE cell inh) | E coli Lon conf inactive
N#Cc1cccc(NC(=O)COc2ccc(-n3ccnc3)cc2)c1	none
Clc1ccc2nc3c4ccccc4cnn3c2c1	none
CCOC(=O)NC(=O)C(/C=N/c1sccc1C(=O)OC)=C(\C)O	eLon inh 42 (no result: PKA-R2B act, PKA-R1A activ, IDE act) | E coli Lon conf inactive
CC(=O)Nc1ccc(S(=O)(=O)NC2=NCN(c3cccc([N+](=O)[O-])c3)CN2)cc1	none
CCN(CC)C(=O)[C@H]1CC(CC(=O)NCCN2CCOCC2)C(=O)N2CCc3c([nH]c4ccc(OC)cc34)[C@]12C (stereo partly specified)	none (no result: IDE cell inh)
CCC(C(=O)NC1CCCC1)N(Cc1ccco1)C(=O)CNS(=O)(=O)c1ccccc1 (stereo unspecified)	eLon inh 17.0 | E coli Lon conf inactive
O=C(c1ccccc1)c1c2c(cc3sc4ccccc4[n+]13)-c1cccc3cccc-2c13	eLon inh active | E coli Lon conf active
